A selection: hits, their analogues and other compounds. The true share with any hit is near 3.6%.
D1 antag: Antagonist of Human D 1 Dopamine Receptor: qHTS. activity change, negative = inhibition, % at 10 µM. 3.2% of 360,000 active. HEK293 TREx D1 cells, calcium flux, dopamine EC80; active compounds read low. D(1A) dopamine receptor (Homo sapiens), P21728. AID 504652, 2011; in the data active = activity change below about -30%; note: % is set by controls: 0 for no effect and ±100 for the full control effect
Target sequence (P21728 whole entry, looked up): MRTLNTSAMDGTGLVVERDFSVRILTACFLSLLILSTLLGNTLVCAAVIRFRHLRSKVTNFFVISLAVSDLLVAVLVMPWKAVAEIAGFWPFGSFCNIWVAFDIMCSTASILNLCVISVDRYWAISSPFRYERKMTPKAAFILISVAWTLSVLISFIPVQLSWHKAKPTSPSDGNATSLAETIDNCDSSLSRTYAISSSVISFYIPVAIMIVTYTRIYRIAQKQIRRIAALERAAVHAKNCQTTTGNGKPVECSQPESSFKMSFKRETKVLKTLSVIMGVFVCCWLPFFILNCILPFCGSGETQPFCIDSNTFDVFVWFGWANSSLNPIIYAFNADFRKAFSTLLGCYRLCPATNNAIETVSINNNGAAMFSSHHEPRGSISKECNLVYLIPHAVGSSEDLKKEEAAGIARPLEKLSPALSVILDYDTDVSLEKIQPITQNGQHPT
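Compound effects on dopamine-evoked calcium signalling were measured in tetracycline-induced HEK293 Trex D1 cells. Dopamine at EC80 followed a 180 s compound pre-read, and fluorescence was tracked kinetically for 180 s more.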
TRHR agonist: qHTS for Small Molecule Agonists and Allosteric Enhancers of Human TRH Receptor: Primary Screen for Agonists; activation, % at 2 µM; TRHR cells, calcium flux fluo-8, FDSS agonist mode; AID 493084, 2011; 0.18% of 360,000 active; Thyrotropin-releasing hormone receptor (Homo sapiens), P34981; note: 0% is about no effect
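Read-out: compound-evoked intracellular calcium rise in TRHR cells, fluo-8 dye, kinetic FDSS fluorescence at 1 s/cycle following a 10-cycle baseline. Cells cultured overnight before dye loading (30 min–1.5 h, RT).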
D1 potentiator: Potentiators of Human D1 Dopamine Receptor: qHTS. D(1A) dopamine receptor (Homo sapiens), P21728. HEK293 TREx D1 cells, calcium flux, dopamine EC20 potentiation. potentiation, % at 10 µM. 0.036% of 360,000 active. AID 504651, 2011; in the data active = potentiation above about 30%; note: 0% is about no effect
TRHR enhancer: qHTS for Small Molecule Agonists and Allosteric Enhancers of Human TRH Receptor: Primary Screen for Enhancers | TRHR cells, fluo-8 calcium fluorescence, EC20 TRH enhancement | Thyrotropin-releasing hormone receptor (Homo sapiens), P34981 | 0.66% of 360,000 active | enhancement, % at 2 µM | AID 493056, 2011; in the data active = enhancement above about 30%; note: 0% is about no effect
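Enhancer read-out: after compound pinning and an initial kinetic agonist-mode read, an EC20 of TRH (10 nM final) was injected and fluo-8 calcium signal (Ex 480/Em 530) followed at 1 s/cycle for 100 cycles in TRHR-expressing cells.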
LDHA block: qHTS assay for inhibitors of human lactate dehydrogenase; activity change, % (values are at about 110 or 230 µM); purified LDHA, NADH/diaphorase-resazurin fluorescence; active compounds read low; L-lactate dehydrogenase A chain (Homo sapiens), P00338; AID 1347041, 2019; 0.15% of 480,000 active; in the data active = activity change below about -30%;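 note: plate controls were DMSO wells for no effect and wells without enzyme for full effect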
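Human LDH5 (2 nM) was incubated with 0.06 mM NADH and 0.2 mM pyruvate for 5 min at room temperature in Tris pH 7.4. Remaining NADH was coupled through diaphorase/resazurin, and resorufin fluorescence was read at 0 and 20 min.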
D1 agonist: Allosteric Agonists of the Human D1 Dopamine Receptor: qHTS; D(1A) dopamine receptor (Homo sapiens), P21728; HEK293 T-REx D1 cells, calcium flux, agonist mode; activation, % at 2 µM; 1% of 360,000 active; AID 504660, 2011; note: 0% is about no effect
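Inducible HEK293 T-REx D1 cells, force-coupled to calcium signalling, were plated at 4000 cells/well with tetracycline and held overnight at 30 C. After no-wash calcium dye loading, compound-evoked calcium rise over 180 s flagged agonists.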
* marks the source's active call; other numbers are inactive results. Cut-off read from the data, not from the text of the source, unless noted: active = activation above about 30%; inactive = the rest.

What do the screens show for `CCCc1cc(=O)[nH]c(SCC(=O)Nc2nc3ccc(OCC)cc3s2)n1`?
D1 antag: 3.9; TRHR agonist: -0.4; D1 potentiator: 5.8; TRHR enhancer: 1.9; LDHA block: -10.6; D1 agonist: 0.9

What do the screens show for `Cc1ccc(C)c(CSc2nc3nc[nH]c3c(=O)[nH]2)c1`?
LDHA block: -6.2

What do the screens show for `COc1ccc(C(=O)CN2C3=NCCCN3c3ccccc32)cc1OC`?
D1 antag: -44.2*; TRHR agonist: -0.4; D1 potentiator: -2.1; TRHR enhancer: -6.9; LDHA block: 1.0; D1 agonist: -0.5

Results for CCCc1cc(=O)[nH]c(SCC(=O)c2[nH]c(C)c(C(=O)OCC)c2C)n1 ?
D1 antag: 10.4; TRHR agonist: 0.0; D1 potentiator: -4.1; TRHR enhancer: 31.3*; LDHA block: -6.4; D1 agonist: 0.0

What do the screens show for `COc1ccccc1OCCSc1nc2ccc([N+](=O)[O-])cc2s1`?
D1 antag: -57.1*; TRHR agonist: -0.1; D1 potentiator: -13.7; TRHR enhancer: -4.9; LDHA block: 1.8; D1 agonist: 2.9

Results for O=C(NCc1ccc(Cl)cc1)c1ccc(CSCc2cccc(Cl)c2)o1 ?
D1 antag: -15.9; TRHR agonist: 3.5; D1 potentiator: -4.0; TRHR enhancer: -3.6; LDHA block: -8.2; D1 agonist: 39.3*

How did COc1ccc(NC(=O)CN(C)C(=O)c2cc(-c3cccs3)nn2-c2ccccc2)cc1 do in these assays?
D1 antag: 12.0; TRHR agonist: 0.0; D1 potentiator: -8.9; TRHR enhancer: -6.3; LDHA block: -1.9; D1 agonist: 1.1

Results for O=C(O)CCC(=O)NCCc1cccc(Cl)c1 ?
D1 antag: 7.4; TRHR agonist: -0.6; TRHR enhancer: -3.0; LDHA block: 5.1; D1 agonist: 5.7

Results for O=[N+]([O-])c1ccc(N2CCN(c3ccccc3O)CC2)c(Cl)c1 ?
D1 antag: -35.6*; TRHR agonist: -0.7; D1 potentiator: -6.8; TRHR enhancer: 9.1; LDHA block: 4.6; D1 agonist: 9.1

What do the screens show for `O=C1c2cccc([N+](=O)[O-])c2C(=O)N1c1c[nH]c(=O)[nH]c1=O`?
D1 antag: -11.0; TRHR agonist: 0.0; D1 potentiator: 1.3; TRHR enhancer: 30.3*; LDHA block: 4.7; D1 agonist: 0.9

How did Cc1cc(CS(=O)(=O)Cc2ccccc2Cl)on1 do in these assays?
LDHA block: -1.7

How did C=C(C)CN1CCCC(C(=O)NCC2CC2)C1 (stereo not given) do in these assays?
LDHA block: -1.1

Results for CCCCCC(=O)Nc1c2c(nc3ccccc13)CCC2 ?
D1 antag: 2.8; TRHR agonist: 0.3; D1 potentiator: -1.1; TRHR enhancer: 31.7*; LDHA block: -3.3; D1 agonist: 1.7

What do the screens show for `CC1=C(C(=O)NCc2cccc(Cl)c2)C2(CCCCCC2)OC1=O`?
D1 antag: -31.1*; TRHR agonist: -1.0; D1 potentiator: -1.8; TRHR enhancer: 17.3; LDHA block: -2.4; D1 agonist: 1.4

Results for COc1cccc(-c2cc(C(F)(F)F)nc(NCCc3ccc(OC)c(OC)c3)n2)c1 ?
D1 antag: -52.8*; TRHR agonist: 1.1; D1 potentiator: 0.5; TRHR enhancer: -4.9; LDHA block: -0.8; D1 agonist: 10.7

Results for Cc1ccc(S(=O)(=O)NC2CC2)cc1C(=O)OCc1nc2ccccc2nc1C ?
LDHA block: 5.6
